In the library only some 4.9% were active in any assay of this set; here they are far more common.
OTUD3 block = blocks human OTUD3 ubiquitin-rhodamine cleavage. inhibition, % at 25 µM. purified OTUD3, Ub-rhodamine fluorescence, 2 h. 0.7% of 47,000 active. Q5T2D3
UCHL1 block = inhibitors of human UCHL1 deubiquitinase | P09936 | purified UCHL1, Ub-rhodamine cleavage fluorescence | inhibition, % at 20 µM | 0.2% of 47,000 active
USP7 inh = blocks human USP7 ubiquitin-rhodamine cleavage. Q93009. purified USP7, Ub-rhodamine cleavage fluorescence. inhibition, % at 20 µM. 0.3% of 47,000 active. AID 1645854
USP10 inh = inhibitors of human USP10 deubiquitinase | Q14694 | purified USP10, Ub-rhodamine fluorescence, 60 min | inhibition, % at 20 µM | 1.1% of 47,000 active | AID 1645856
USP8 inh = blocks human USP8 ubiquitin-rhodamine cleavage | purified USP8, Ub-rhodamine cleavage fluorescence, 30 min | inhibition, % at 20 µM | P40818 | AID 1645853 | 4.2% of 47,000 active
Target sequence (P40818 whole entry, looked up): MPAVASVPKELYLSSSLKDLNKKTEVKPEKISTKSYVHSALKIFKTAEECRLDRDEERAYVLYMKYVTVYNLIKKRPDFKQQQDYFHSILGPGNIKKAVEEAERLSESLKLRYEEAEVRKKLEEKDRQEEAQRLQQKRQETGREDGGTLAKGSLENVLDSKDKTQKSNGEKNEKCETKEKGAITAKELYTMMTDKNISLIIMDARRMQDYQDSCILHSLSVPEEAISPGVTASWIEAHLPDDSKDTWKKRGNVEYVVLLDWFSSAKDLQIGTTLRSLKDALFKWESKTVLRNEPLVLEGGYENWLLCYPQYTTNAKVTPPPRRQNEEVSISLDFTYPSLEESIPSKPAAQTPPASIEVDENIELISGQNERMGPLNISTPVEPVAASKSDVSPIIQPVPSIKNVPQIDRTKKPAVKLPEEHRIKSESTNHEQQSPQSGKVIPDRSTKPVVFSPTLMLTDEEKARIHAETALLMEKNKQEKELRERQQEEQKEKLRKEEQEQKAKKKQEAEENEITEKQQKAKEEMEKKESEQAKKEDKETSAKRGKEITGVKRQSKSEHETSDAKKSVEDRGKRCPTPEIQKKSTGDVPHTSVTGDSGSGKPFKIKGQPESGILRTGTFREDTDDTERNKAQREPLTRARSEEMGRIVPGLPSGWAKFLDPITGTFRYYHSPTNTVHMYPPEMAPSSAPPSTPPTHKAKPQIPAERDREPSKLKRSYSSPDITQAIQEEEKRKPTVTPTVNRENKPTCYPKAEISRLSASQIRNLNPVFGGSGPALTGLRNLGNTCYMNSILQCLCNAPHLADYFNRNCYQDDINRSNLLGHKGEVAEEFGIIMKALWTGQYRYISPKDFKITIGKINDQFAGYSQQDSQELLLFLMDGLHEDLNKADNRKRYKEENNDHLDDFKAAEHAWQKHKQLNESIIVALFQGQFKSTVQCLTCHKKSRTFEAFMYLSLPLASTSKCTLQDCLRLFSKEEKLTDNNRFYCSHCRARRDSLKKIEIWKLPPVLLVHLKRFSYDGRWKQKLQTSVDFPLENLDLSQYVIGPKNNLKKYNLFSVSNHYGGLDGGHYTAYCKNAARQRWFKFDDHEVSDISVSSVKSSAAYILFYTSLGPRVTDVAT
Hits are given with their value; - = inactive; . = not tested or not shown. Cut-off read from the data, not from the text of the source: active = inhibition above about 30%; inactive = the rest.

SMILES | OTUD3 block | UCHL1 block | USP7 inh | USP10 inh | USP8 inh
CC1(C)Oc2ccc(O)cc2CC1O (stereo not drawn) | - | - | - | - | -
O=C(Cn1ccc2ccn(Cc3ccccc3)c2c1=O)NC1CCCC1 | - | - | - | - | -
O=C(Oc1ccc(-n2cnnn2)cc1)c1ccc(Br)cc1 | - | - | - | - | -
COc1ccc(-n2cc(C(=O)NCCc3ccc(F)cc3)nn2)cc1 | - | - | - | - | 37.5
CC(=O)Nc1cccc(-c2cnc3sc(NC4CCCCC4)nn23)c1 | - | - | - | - | 47.0
c1ccc(CNc2ccc(-c3nc(-c4ccccc4)no3)nn2)cc1 | - | - | - | - | 41.6
COc1ccc(-c2cccc(C3CN(Cc4cnc(C)s4)CCO3)n2)cc1 (stereo not drawn) | - | - | - | - | -
COCCN1CCS(=O)(=O)c2c(Cl)c(F)nc(Oc3ccccc3F)c21 | - | - | - | - | 52.9
O=C(Cc1ccc(S(=O)(=O)N2CCOCC2)s1)NCc1cccc(Cl)c1 | - | - | - | - | 40
O=C(NCc1ccc2c(c1)OCO2)c1[nH]nc2c1COc1ccccc1-2 | - | - | . | - | 54
CCNC(=O)OC1CN(C(=O)NCC)CCC(=O)N(C)c2ccccc21 (stereo not drawn) | - | - | - | - | -
O=C(Nc1nc2c(s1)CN(C(=O)c1cnn(-c3ccccc3)n1)CC2)C1CCCO1 (stereo not drawn) | - | - | - | - | -
CN(Cc1ccc2c(c1)OCO2)C(=O)Cn1cnc2sc(-c3ccccc3)cc2c1=O | - | - | - | - | 55
O=C(/C=C/c1ccc2c(c1)OCO2)Nc1nc2n(n1)C(c1ccccc1)CC(=O)N2 (stereo not drawn) | - | - | - | - | 61.9
N#Cc1cccc(NC(=O)c2[nH]nc3c2COc2ccccc2-3)c1 | - | - | - | 41 | 72
O=C(CSc1nc2ccccc2c(=O)n1CC1CCCO1)Nc1ncn[nH]1 (stereo not drawn) | - | - | - | - | -
CN1CCN(C(=O)c2oc3ccccc3c2NC(=O)c2ccc(F)cc2)CC1 | - | - | - | - | 41.0
Cc1cc(C)c(NC(=O)CS(=O)(=O)c2cn(CC(=O)N3CCC(C)CC3)c3ccccc23)c(C)c1 | - | - | - | - | -
O=C(O)c1ccc(NCc2nc3ccccc3n2CCOc2ccccc2)cc1 | - | - | - | - | -
O=C(Nc1nc2c(s1)CN(C(=O)c1cc(-c3ccco3)on1)CC2)C1CCCO1 (stereo not drawn) | - | - | - | - | 59
COc1cccc(C(=O)NCc2[nH]nc3ccccc23)c1 | - | - | - | - | 84.1
Fc1ccc(-c2cc3n(c2)CCc2cc4c(cc2-3)OCO4)cc1 | - | - | - | - | 47
COc1ccc(C(=O)Nc2cccn3cnnc23)cc1OC | - | - | - | - | -
Clc1ccc2oc(-c3cccs3)nc2c1 | - | - | - | - | -
O=C(O)c1cn(-c2ccccc2)nc1-c1cccc([N+](=O)[O-])c1 | - | - | - | - | -
SMILES | OTUD3 block | UCHL1 block | USP7 inh | USP10 inh | USP8 inh
CCOC(=O)c1c2ccc(OCC(=O)NCc3ccco3)cc2n2ccccc12 | - | - | - | - | 63.1
O=C1CC(C(=O)Nc2ccccc2)N=C(N2CCN(c3ccccc3F)CC2)N1 (stereo not drawn) | - | - | - | - | -
CC(=O)c1cc2c(cc1NC(=O)c1cc(S(=O)(=O)N3CCCC3)cn1C)OCO2 | - | - | - | - | -
CCN1CCN(c2nc(NCc3ccco3)c3ccccc3n2)CC1 | - | - | - | - | -
N#Cc1cccc(S(=O)(=O)c2c[nH]c3cc(Cl)ccc3c2=O)c1 | - | - | - | - | 56.8
CC(C)CN1C[C@H]2CCN(C(=O)c3ccc(Cl)cc3)CC[C@H]2S1(=O)=O | - | - | - | - | -
CN(Cc1cc(=O)n2ccsc2n1)c1ccccc1 | - | - | - | - | 34.7
COc1ccccc1-c1noc(C2CCCN2C(=O)c2ccccc2C)n1 (stereo not drawn) | - | - | - | - | -
COc1ccc(CNc2nc3c(c(=O)n2C)CN(C(=O)c2cccn2C)CC3)cc1 | - | - | - | - | -
Cc1cccc(NC(=O)C2CCN(S(C)(=O)=O)c3ccccc3O2)c1 (stereo not drawn) | - | - | - | - | -
CCn1cc(S(=O)(=O)NCc2ccccc2)c2cccnc21 | - | - | - | - | 35.2
Cc1nn(-c2ccc(Cl)cc2)c2[nH]c(=O)c(CNCCN(C)C)cc12 | - | - | - | - | 53.4

Screens deposited in PubChem by Buhrlage Lab, Dana-Farber Cancer Institute and Novartis Institutes for BioMedical Research (Cambridge, Mass).
